Data taken from PubChem BioAssay (NCI).
The panel holds about 83,000 compounds, 20% with a hit somewhere; the sample as a whole holds those more often.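 Activity criterion: percent growth below 10, measured after cells in 96-well plates were exposed to a single compound concentration for 48 hours.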 Calls of active or inactive are those of the source.

Assays:
Experiment in all cases: NCI-60 one-dose screen, 48 h (100 = growth as untreated, 0 = no growth, -100 = all killed)
Conditions in all cases: 10 µM
T-47D breast = test system: T-47D breast
BT-549 breast = test system: BT-549 breast
MDA-MB-435 melanoma = test system: MDA-MB-435 melanoma
SW-620 colon = test system: SW-620 colon
MCF7 breast = test system: MCF7 breast
HCT-116 colon = test system: HCT-116 colon
HCC-2998 colon = test system: HCC-2998 colon
KM12 colon = test system: KM12 colon

Measured: growth

CCOC(=O)C1=CSC2=NC3=C(CCC/C3=C\c3ccc(Cl)cc3)C(c3ccc(Cl)cc3)N12 (stereo unspecified)
inactive: T-47D breast 77.4% | BT-549 breast 98.4% | MDA-MB-435 melanoma 79.1% | SW-620 colon 100% | MCF7 breast 31.3% | HCT-116 colon 49.7% | HCC-2998 colon 101% | KM12 colon 66.7%

COc1cc2c3c(n([C@H]4CCOC4)c(=O)c2cc1OC)-c1cc2c(cc1C3=O)OCO2
inactive: T-47D breast 11.8% | BT-549 breast 48.2% | MDA-MB-435 melanoma 59.3% | SW-620 colon 46.2% | MCF7 breast 14.2% | HCT-116 colon 31% | HCC-2998 colon 70.5% | KM12 colon 57.1%

CCN(CC)CC(=O)N(CC)c1ccc(C)c(Cl)c1
inactive: T-47D breast 90.3% | BT-549 breast 98.1% | MDA-MB-435 melanoma 103% | SW-620 colon 97.3% | MCF7 breast 98.6% | HCT-116 colon 98.7% | HCC-2998 colon 102% | KM12 colon 97.9%

COc1ccc(/C=C2\CCCC3C2=Nc2ccccc2NC3c2ccc(OC)cc2)cc1 (stereo unspecified)
inactive: T-47D breast 101% | BT-549 breast 79.6% | MDA-MB-435 melanoma 13.8% | SW-620 colon 72.2% | MCF7 breast 56.1% | HCT-116 colon 38.1% | HCC-2998 colon 104% | KM12 colon 27.5%

O=S(=O)(O)c1cccc(Nc2ccc3ccccc3c2)c1
inactive: T-47D breast 89.9% | BT-549 breast 98.4% | MDA-MB-435 melanoma 106% | SW-620 colon 93.2% | MCF7 breast 99.5% | HCT-116 colon 90.5% | HCC-2998 colon 104% | KM12 colon 90.6%

O=C(CSc1nnc(-c2ccc(Cl)cc2)o1)Nc1ccc(C(=O)/C=C/c2ccc(Cl)cc2)cc1
inactive: T-47D breast 98.6% | BT-549 breast 133% | MDA-MB-435 melanoma 98.1% | SW-620 colon 101% | MCF7 breast 78% | HCT-116 colon 103% | HCC-2998 colon 93.1% | KM12 colon 97.8%

CC(C)(C)c1ccc(S(=O)(=O)N[C@H]2CC[C@H]3[C@@H]4CCc5cc(O)c([N+](=O)[O-])cc5[C@H]4CC[C@]23C)cc1
inactive: T-47D breast 46.6% | BT-549 breast 67.7% | MDA-MB-435 melanoma 80.3% | SW-620 colon 89.9% | MCF7 breast 54.1% | HCT-116 colon 32.6% | HCC-2998 colon 92.5% | KM12 colon 77.1%

OC(CCN1CCCC1)(c1ccccc1)C1CCCCC1 (stereo unspecified)
inactive: T-47D breast 102% | BT-549 breast 106% | MDA-MB-435 melanoma 101% | SW-620 colon 105% | MCF7 breast 101% | HCT-116 colon 104% | HCC-2998 colon 105% | KM12 colon 101%

COc1ccc(/C(C#N)=C/c2ccccc2OC)cc1
inactive: T-47D breast 26% | BT-549 breast 37.1% | SW-620 colon 22.8% | MCF7 breast 14.8% | HCT-116 colon 18.1% | HCC-2998 colon 50.2% | KM12 colon 32.2%
active: MDA-MB-435 melanoma -19.4%

CCOC(=O)Cn1c(=O)c2sc3ncccc3c2n2nnc(-c3ccccc3)c12
inactive: T-47D breast 94.3% | BT-549 breast 98.2% | MDA-MB-435 melanoma 104% | SW-620 colon 119% | MCF7 breast 79.8% | HCT-116 colon 91.5% | HCC-2998 colon 114% | KM12 colon 114%

O=C(Nc1ccc(OCc2nnc(-c3ccc(Cl)cc3)o2)c(F)c1)Nc1ccc(Cl)c(C(F)(F)F)c1
active: T-47D breast 4.57% | BT-549 breast -13.9% | MDA-MB-435 melanoma 8.01% | MCF7 breast 3.17% | HCT-116 colon 2.12% | HCC-2998 colon 9.15% | KM12 colon 3.14%
inactive: SW-620 colon 15.7%

COc1ccc(C(=O)c2ccccc2CN2C(=O)c3ccccc3C2=O)cc1
inactive: T-47D breast 90.6% | BT-549 breast 112% | MDA-MB-435 melanoma 108% | SW-620 colon 99% | MCF7 breast 102% | HCT-116 colon 101% | HCC-2998 colon 105% | KM12 colon 107%

COc1ccc(-c2nnc(SCC(=O)Nc3ccc(C(=O)/C=C/c4ccccc4)cc3)n2-c2ccccc2)cc1OC
inactive: T-47D breast 72.9% | BT-549 breast 92.8% | MDA-MB-435 melanoma 86.1% | SW-620 colon 66.4% | MCF7 breast 36.4% | HCT-116 colon 17% | HCC-2998 colon 110% | KM12 colon 91.7%

O=C(CSc1nccc(Nc2cccc3ccccc23)n1)c1ccc(Cl)cc1
inactive: T-47D breast 76.1% | BT-549 breast 102% | MDA-MB-435 melanoma 101% | SW-620 colon 92.7% | MCF7 breast 99.5% | HCT-116 colon 67.5% | HCC-2998 colon 101% | KM12 colon 94.7%

CC[C@H]1OC(=O)[C@H](C)[C@@H](O[C@H]2C[C@@](C)(OC)[C@@H](O)[C@H](C)O2)[C@H](C)[C@@H](O[C@@H]2O[C@H](C)C[C@H](N(C)C)[C@H]2O)[C@](C)(OC)C/C(C)=C2/O[C@@]1(C)C=C2C
inactive: T-47D breast 41.8% | BT-549 breast 78.7% | KM12 colon 18.2%
active: MDA-MB-435 melanoma -83.4% | SW-620 colon -100% | MCF7 breast -8.4% | HCT-116 colon 4.59% | HCC-2998 colon -85.8%

COc1cc(C(=O)N2CCN(c3cc4c(cc3F)c(=O)c(C(=O)NO)cn4C3CC3)CC2)cc(OC)c1OC
inactive: T-47D breast 82.7% | BT-549 breast 105% | MDA-MB-435 melanoma 105% | SW-620 colon 99% | MCF7 breast 99% | HCT-116 colon 105% | HCC-2998 colon 110% | KM12 colon 104%

O=C1c2c(c3c4ccccc4n(CCCCCCN4CCOCC4)c3c3[nH]c4ccccc4c23)C(=O)N1O
active: SW-620 colon 4.79% | MCF7 breast 6.49% | HCT-116 colon -16%
inactive: T-47D breast 79.9% | BT-549 breast 91.9% | MDA-MB-435 melanoma 56.4% | HCC-2998 colon 87.8% | KM12 colon 78%

S=c1cnc2ccccc2[nH]1
inactive: T-47D breast 81.9% | BT-549 breast 103% | MDA-MB-435 melanoma 101% | SW-620 colon 91% | MCF7 breast 72.9% | HCT-116 colon 88.3% | HCC-2998 colon 67.6% | KM12 colon 93.9%

O=C1/C=C/[C@@H](O)[C@@H]2C[C@@H](O)C[C@H]2/C=C/CCC[C@@H](C(F)(F)F)O1
inactive: T-47D breast 82.3% | BT-549 breast 123% | MDA-MB-435 melanoma 93.5% | SW-620 colon 93.9% | MCF7 breast 67.1% | HCT-116 colon 109% | HCC-2998 colon 107% | KM12 colon 99.3%

C#CCOc1c(OC)cc(C(=O)/C(C)=C/c2cccc(N=[N+]=[N-])c2)cc1OC
active: MDA-MB-435 melanoma -19% | HCT-116 colon 6.9%
inactive: T-47D breast 44.3% | BT-549 breast 11.4% | SW-620 colon 36.5% | MCF7 breast 16.4% | HCC-2998 colon 21.4% | KM12 colon 26.6%

COc1ccc(-c2nn(-c3cccc(Cl)c3)cc2/C=C2\NC(=S)N(c3ccc(Cl)cc3)C2=O)cc1
active: BT-549 breast -13% | MDA-MB-435 melanoma 7.26% | HCT-116 colon 0.814%
inactive: T-47D breast 11.9% | SW-620 colon 40.8% | MCF7 breast 19.3% | HCC-2998 colon 23.2% | KM12 colon 26.6%

CC(C)N(CCOc1cccc(-c2nc3sccn3c2-c2ccnc(S(C)(=O)=O)n2)c1)C(C)C
inactive: T-47D breast 88.3% | BT-549 breast 128% | MDA-MB-435 melanoma 86.1% | SW-620 colon 67.1% | MCF7 breast 54.4% | HCT-116 colon 44.9% | HCC-2998 colon 95.9% | KM12 colon 87.8%

COc1ccc(-c2nn(-c3cccc(Cl)c3)cc2-c2cc(-c3ccccc3)nc(N)n2)cc1
active: HCT-116 colon 5.52%
inactive: T-47D breast 46.5% | BT-549 breast 73% | MDA-MB-435 melanoma 57% | SW-620 colon 45.3% | MCF7 breast 12.9% | HCC-2998 colon 21.9% | KM12 colon 31.8%

CC[C@@H](C(=O)[C@H](C)[C@H](O)[C@@H](C)[C@H]1O[C@H]([C@@H](CC)C(=O)N(CC)CC)CC[C@H]1C)C1O[C@]2(C=C[C@@H](O)[C@]3(CC[C@@](C)([C@H]4CC[C@](O)(CC)[C@H](C)O4)O3)O2)[C@H](C)C[C@@H]1C (stereo partly specified)
inactive: T-47D breast 17% | BT-549 breast 37.1% | MDA-MB-435 melanoma 26.3% | SW-620 colon 18.5% | MCF7 breast 10.4% | HCT-116 colon 10.8% | HCC-2998 colon 22.1% | KM12 colon 29.6%

Cc1cc(CC(C)CC(C)(C)C)n(O)c(=O)c1 (stereo unspecified) (tested in a mixture with another compound)
inactive: T-47D breast 28.1% | BT-549 breast 29.4% | MDA-MB-435 melanoma 22.2% | SW-620 colon 34.4% | MCF7 breast 17.5% | HCT-116 colon 22.9% | HCC-2998 colon 57.5% | KM12 colon 27.4%

CCOC(=O)c1cocc1C(=O)O
inactive: T-47D breast 104% | BT-549 breast 108% | MDA-MB-435 melanoma 106% | SW-620 colon 103% | MCF7 breast 101% | HCT-116 colon 103% | HCC-2998 colon 103% | KM12 colon 104%

COc1cc(-c2nn(-c3ccc(NC(=O)NCCCNC(=O)c4ccccc4)cc3)cc2-c2ccncc2)ccc1Cl
inactive: T-47D breast 67.5% | BT-549 breast 22.8% | SW-620 colon 33.3% | MCF7 breast 12.8% | HCC-2998 colon 32% | KM12 colon 20%
active: MDA-MB-435 melanoma 2.49% | HCT-116 colon 9.58%
